# Among all 360,000 compounds or so, about 2,700 (0.75%) were called active. The sample as a whole holds a higher share of actives than the screen did. Values without a mark were called inactive. Cut-off read from the data, not from the text of the source: active = inhibition above about 4.5%; inactive = the rest.
# System: Methionine sulfoxide reductase A (Bos taurus)
# Assay: inhibition of methionine sulfoxide reductase A – biochemical, absorbance, bovine, HTS, primary screen (AID 651718);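 note: 0% = vehicle wells with enzyme and 100% = reference inhibitor wells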
# Settings: purified bovine MsrA, absorbance read-out; at 15.5 µM; active compounds read high
row,SMILES,inhibition
1,O=C(OCc1cc2ccccc2[nH]c1=O)c1cccnc1,-0.22%
2,CSC1=NCCN1C(=O)c1ccc(S(=O)(=O)N2CCOCC2)cc1,0.32%
3,Cc1cccc(CN2CCN(C3CN(Cc4cn(Cc5cc(C)cc(C)c5)nn4)S(=O)(=O)C3)CC2)c1 (centres undefined),-0.09%
4,COCCCNC(=O)C[C@H]1C[C@@]2(C(=O)OC)C(=C[C@H](C(C)(C)C)O[C@@H]2C)N(Cc2ccc3c(c2)OCO3)C1=O,-0.56%
5,C[C@@H]1ON(C)[C@H]2C[C@H]3c4cc(N5CCOCC5)ccc4CCN3C[C@@H]12,-1.23%
6,C[C@@H]1CN([C@H](C)CO)C(=O)CCCn2cc(nn2)CO[C@H]1CN(C)C(=O)Nc1ccc(N2CCCCC2)cc1,0.88%
7,COc1ccc(-c2ccccc2C2Cc3nnccc3CN2C(=O)Nc2ccccc2)cc1 (centres undefined),2.13%
8,COC(=O)CSc1nnc(NC(=O)CCc2ccccc2)s1,0.95%
9,COc1ccccc1-c1ccc([C@@H]2C[C@H]3[C@H](CON3C)CN2S(=O)(=O)c2cc(Cl)cc(Cl)c2)cc1,-0.24%
10,Cc1ccc(NC(=O)/C(=C\c2ccccc2)NC(=O)c2ccco2)cc1,1.7%
11,Cc1cc(N2CCN(C(=O)OC(C)(C)C)C[C@H]2C)ccc1N1CCN(Cc2ccccc2)[C@H](C)C1,-0.82%
12,CSc1ccc(/C=C2\NC(=O)NC2=O)cc1,7.41% (active)
13,CCCCCCCCN1C(=O)[C@@H](CC(=O)NCc2ccc(C)o2)C[C@@]2(C(=O)OC)C1=C[C@H](C(C)(C)C)O[C@@H]2C,-0.4%
14,Cc1ccc(Nc2ccc(C(N)=O)cc2[N+](=O)[O-])cc1,11.1% (active)
15,CC(=O)C1=C(O)C(=O)N(c2cccnc2)C1c1ccc([N+](=O)[O-])cc1 (centres undefined),3.72%
16,CC1(C(=O)NCc2ccccc2)CN(S(C)(=O)=O)CC(=O)N1CC(F)(F)F (centres undefined),-0.74%
17,CC(=O)c1ccc(S(=O)(=O)N2CCN(c3nc4c(C)c(C)ccc4cc3C#N)CC2)cc1,0.77%
18,O=C(Oc1c(-c2ccco2)oc2ccccc2c1=O)c1cccnc1,5.77% (active)
19,CN[C@H]1C[C@H]2c3[nH]c4c(-c5ccccc5)cccc4c3CCN2C(=O)[C@H]1[C@H](C)O,0.9%
20,NC(=S)N/N=C/c1ccc([N+](=O)[O-])cc1,5.41% (active)
21,CCOc1cc(/C=C2\C(=N)N3N=C(C)SC3=NC2=O)ccc1OCCOc1ccccc1,-1.53%
22,Cc1ccc(S(=O)(=O)NCCC(c2ccccc2)c2ccccc2)cc1C(=O)O,0%
23,CCCCCCCCN1C(=O)[C@@H](CC(=O)NCCCC)C[C@@]2(C(=O)OC)C1=C[C@H](C(C)(C)C)O[C@@H]2C,0.08%
24,CCc1n[nH]c(=S)n1/N=C/c1c[nH]c2ccc(Br)cc12,0.05%

# — PubChem BioAssay AID651718 (The Scripps Research Institute Molecular Screening Center, 2012)
